Measurements taken from PubChem BioAssay AID720597 (Broad Institute, 2013).
Results with a measured potency or affinity are listed apart. The source made the active and inactive calls.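 How the source made its calls: active means fitted half-maximal dose no more than twice the top valid tested dose, for compounds that lower signal; inconclusive means fit invalid, or curve flat with activity between -70 and -30; inactive means potency past limit, curve flat within ±30, or signal increasing.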

Molecular target: NAD-dependent protein deacylase sirtuin-5, mitochondrial (Homo sapiens) (UniProt Q9NXA8)
Test: blockers of sirtuin-5 peptide desuccinylation – biochemical, fluorescence imaging, cherry-pick, set 6, dose response (AID 720597);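 further: lower AMC signal can also come from blocking the trypsin step; 0% = median of neutral control wells and -100% = median of positive control wells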
Details: Purified SirT5, succinyl-peptide-AMC/trypsin fluorescence; series mostly up to 15 µM; activity change, negative = inhibition: at the top concentration

NAD-dependent protein deacylase sirtuin-5, mitochondrial (Homo sapiens), sequence (Q9NXA8 whole entry, looked up): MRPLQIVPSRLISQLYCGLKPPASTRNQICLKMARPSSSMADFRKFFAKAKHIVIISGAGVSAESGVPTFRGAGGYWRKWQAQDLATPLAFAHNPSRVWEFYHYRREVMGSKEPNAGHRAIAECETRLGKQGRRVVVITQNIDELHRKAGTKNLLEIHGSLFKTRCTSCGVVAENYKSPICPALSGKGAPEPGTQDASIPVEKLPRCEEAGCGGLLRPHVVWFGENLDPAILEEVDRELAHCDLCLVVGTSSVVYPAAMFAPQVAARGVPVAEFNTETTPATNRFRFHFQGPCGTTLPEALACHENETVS

Compound | activity change, negative = inhibition | outcome
Cc1ccc(S(=O)(=O)N(C)C[C@@H]2OCCCC[C@@H](C)Oc3ccc(NS(=O)(=O)c4ccc(F)cc4)cc3C(=O)N([C@@H](C)CO)C[C@H]2C)cc1 | 11% (inactive) | –
C[C@H](CO)N1C[C@H](C)[C@H](CN(C)S(=O)(=O)c2cccs2)Oc2c(NC(=O)C3CCCCC3)cccc2C1=O | -21% (inactive) | –
COc1cccc(CN2[C@@H](CO)[C@H](c3ccccc3)C23CN(C(=O)C2CCCC2)C3)c1 | -11.3% (inactive) | –
C[C@@H]1CN([C@@H](C)CO)C(=O)c2cc(NC(=O)Cc3ccccc3)ccc2O[C@@H]1CN(C)Cc1ccc(Oc2ccccc2)cc1 | 44.1% (inactive) | –
C[C@H]1CN([C@@H](C)CO)S(=O)(=O)c2ccc(-c3cncnc3)cc2O[C@H]1CN(C)Cc1ccccn1 | 6.87% (inactive) | –
C[C@H]1CCCCO[C@@H](CN(C)Cc2ccc(C(F)(F)F)cc2)[C@@H](C)CN([C@@H](C)CO)C(=O)c2cc(NS(=O)(=O)c3ccc(F)cc3)ccc2O1 | -29.9% (inactive) | –
CC(C)C#Cc1ccc([C@@H]2[C@@H](CO)N3C(=O)CN(C(=O)c4ccc5c(c4)OCO5)C[C@H]23)cc1 | -20.6% (inactive) | –
COc1cccc(S(=O)(=O)N(C)C[C@@H]2Oc3cc(C4=CCCCC4)ccc3S(=O)(=O)N([C@H](C)CO)C[C@H]2C)c1 | 10.5% (inactive) | –
C[C@@H]1CN([C@@H](C)CO)C(=O)c2cccc(NS(=O)(=O)c3cn(C)cn3)c2O[C@H]1CN(C)C(=O)Nc1cccc2ccccc12 | -7.45% (inactive) | –
C[C@H](CO)N1C[C@H](C)[C@H](CN(C)Cc2ccccc2)Oc2cc(/C=C/c3ccccc3)ccc2S1(=O)=O | -19.4% (inactive) | –
Cc1ccc(S(=O)(=O)N(C)C[C@H]2OCCCC[C@H](C)Oc3ccc(NS(=O)(=O)c4ccc(F)cc4)cc3C(=O)N([C@H](C)CO)C[C@@H]2C)cc1 | -0.702% (inactive) | –
COc1ccccc1S(=O)(=O)N(C)C[C@@H]1Oc2cc(C#CCC3CCCC3)ccc2S(=O)(=O)N([C@H](C)CO)C[C@H]1C | -8.51% (inactive) | –
COc1cccc(NC(=O)N2CC(=O)N3[C@H](CO)[C@H](c4ccc(C#CCC5CCCC5)cc4)[C@H]3C2)c1 | 24.2% (inactive) | –
COc1ccccc1-c1ccc2c(c1)O[C@@H](CN(C)S(=O)(=O)c1ccccc1)[C@H](C)CN([C@@H](C)CO)S2(=O)=O | -12% (inactive) | –
Cc1noc(C)c1NC(=O)Nc1cccc2c1O[C@H](CN(C)Cc1ccc(Oc3ccccc3)cc1)[C@H](C)CN([C@H](C)CO)C2=O | -14.9% (inactive) | –
O=C(C[C@H]1CC[C@@H](NC(=O)c2ccccc2)[C@H](CO)O1)NCCc1ccncc1 | 27.9% (inactive) | –
O=S(=O)(c1cccs1)N1CCCCN2[C@H](CO)[C@H](c3ccc(C4=CCCCC4)cc3)[C@H]2C1 | -13.2% (inactive) | –
Cc1ccccc1-c1ccc([C@H]2[C@H](CO)N3CCCCN(S(=O)(=O)c4ccc(F)cc4)C[C@@H]23)cc1 | -14.6% (inactive) | –
C[C@@H]1CN([C@H](C)CO)C(=O)c2cc(-c3cccc(F)c3)cnc2O[C@@H]1CN(C)C | -0.953% (inactive) | –
CO[C@@H]1CN(C)C(=O)c2ccc(NC(=O)Nc3ccccc3)cc2OC[C@@H](C)N(C(C)=O)C[C@H]1C | -32.1% (inactive) | –

Compound | activity change, negative = inhibition | outcome
CCCC#Cc1ccc([C@@H]2[C@@H](CO)N3CCCCN(S(=O)(=O)Cc4ccccc4)C[C@@H]23)cc1 | 0.882% (inactive) | –
C[C@@H]1CN([C@H](C)CO)C(=O)Cc2cc(NC(=O)Nc3ccc(F)cc3)ccc2O[C@H]1CN(C)C | -18.6% (inactive) | –
CC(=O)N1[C@H](CO)[C@H](c2ccc(-c3ccncc3)cc2)[C@@H]1CNC(=O)CC1CC1 | -8.06% (inactive) | –
Cc1ccc(S(=O)(=O)N(C)C[C@@H]2OCCCC[C@H](C)Oc3ccc(NS(=O)(=O)c4ccc(F)cc4)cc3C(=O)N([C@H](C)CO)C[C@@H]2C)cc1 | -20.2% (inactive) | –
C[C@@H]1CN([C@@H](C)CO)C(=O)c2cccc(NC(=O)c3ccncc3)c2O[C@H]1CN(C)Cc1ccccc1 | -10.4% (inactive) | –
COc1cccc(S(=O)(=O)N(C)C[C@H]2Oc3cc(C4=CCCC4)ccc3S(=O)(=O)N([C@@H](C)CO)C[C@H]2C)c1 | 30.6% (inactive) | –
C[C@@H]1CCCCO[C@@H](CN(C)C(=O)Nc2ccc(C(F)(F)F)cc2)[C@@H](C)CN([C@H](C)CO)C(=O)c2cc(NS(=O)(=O)c3ccc(Cl)cc3)ccc2O1 | – | inactive
Cc1ccc(S(=O)(=O)N(C)C[C@H]2OCCCC[C@H](C)Oc3ccc(NS(=O)(=O)c4ccc(Cl)cc4)cc3C(=O)N([C@@H](C)CO)C[C@@H]2C)cc1 | 2.27% (inactive) | –
C[C@H]1CN([C@@H](C)CO)S(=O)(=O)c2ccc(C#Cc3ccc(F)cc3)cc2O[C@H]1CN(C)S(=O)(=O)c1ccc(F)cc1 | -20% (inactive) | –
O=S(=O)(c1ccc(F)cc1)N1CCCCN2[C@@H](CO)[C@@H](c3ccc(C#CC4CCCC4)cc3)[C@@H]2C1 | -19.5% (inactive) | –
COc1ccc(CN(C)C[C@H]2OCCCC[C@H](C)Oc3ccc(N(C)C)cc3C(=O)N([C@H](C)CO)C[C@H]2C)cc1 | 13.1% (inactive) | –
COc1ccc(S(=O)(=O)Nc2ccc3c(c2)C(=O)N([C@@H](C)CO)C[C@@H](C)[C@@H](CN(C)S(=O)(=O)c2ccc(Cl)cc2)OCCCC[C@H](C)O3)cc1 | 5.97% (inactive) | –
C[C@H](CO)N1C[C@H](C)[C@H](CN(C)C(=O)c2ccccc2F)Oc2ncc(Br)cc2C1=O | -2.09% (inactive) | –
COc1ccc(C#Cc2ccc([C@@H]3[C@H](CO)N4C(=O)CN(C(=O)c5cccnc5)C[C@@H]34)cc2)cc1 | -0.496% (inactive) | –
C[C@@H]1CN([C@H](C)CO)S(=O)(=O)c2ccc(C#Cc3ccc(F)cc3)cc2O[C@H]1CN(C)S(=O)(=O)c1ccc(F)cc1 | -7.84% (inactive) | –
COc1ccc(S(=O)(=O)Nc2ccc3c(c2)C(=O)N([C@@H](C)CO)C[C@@H](C)[C@@H](CN(C)Cc2ccc(Oc4ccccc4)cc2)O3)cc1 | -0.798% (inactive) | –
O=C(C1CCC1)N1CC[C@H]2[C@H](CO)Nc3ccc(C#Cc4cccc(F)c4)cc3[C@H]21 | -12.4% (inactive) | –
COc1ccc(NC(=O)N(C)C[C@H]2Oc3ccc(NS(=O)(=O)c4ccc(F)cc4)cc3C(=O)N([C@H](C)CO)C[C@H]2C)cc1 | -20.5% (inactive) | –
CC(=O)N1CC(=O)N2[C@@H](CO)[C@H](c3ccc(-c4ccc(C(=O)N(C)C)cc4)cc3)[C@@H]2C1 | -18.5% (inactive) | –
COc1ccc(CN2C[C@@H](O)COC[C@H]3O[C@H](CC(=O)NCCN4CCCC4)CC[C@@H]32)cc1 | -17.3% (inactive) | –
